Screening data deposited in PubChem BioAssay by several laboratories.
An excerpt weighted towards active compounds, which were near 1.7% of everything screened.
Mtb bLac sens: beta-lactam sensitization of Mtb H37Rv, H37Rv | AID 434955, 2010 | 0.27% of 330,000 active | inhibition, % at 25 µM | M. tuberculosis H37Rv growth with meropenem, percent inhibition; call rule not given here;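 further: growth measured after seven days incubation then overnight dye step; 0% = bacteria only wells and 100% = bacteria with antibiotic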
CCHF vOTU inh-1: CCHFV vOTU protease inhibitors, primary screen, biochemical, Pep-AMC substrate, fluorescence; Crimean-Congo hemorrhagic fever virus L polyprotein viral ovarian tumor (vOTU) protease …; 0.55% of 370,000 active; inhibition, % at 11.5 µM; further: 0% = vehicle wells with enzyme and 100% = no enzyme wells
Mtb hypoxia inh: PubChem AID 1159583; M. tuberculosis hypoxia-regulated fluorescent reporter, fluorescence; fluorescence inhibition, % (no concentration beside the values); 0.1% of 300,000 active; in the data active means fluorescence inhibition mostly above about 23%, no sharp cut-off; inactive means mostly below about 17%
PfHsp40 yeast: rescue of yeast from PfHsp40 toxicity, primary screen, S. cerevisiae, ATP luminescence; S. cerevisiae expressing PfHsp40, growth rescue; growth rescue, % at 12.5 µM; 0.68% of 340,000 active; AID 504582, 2011; in the data active means growth rescue above about 28%, passing the limit was not always enough;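 further: yeast W303a lacking pdr1 and pdr3 grown in galactose medium; growth measured after three days at 30 °C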
RecA intein inh: Mtb RecA intein splicing inhibitors, primary screen, biochemical, fluorescence, HTS. Protein RecA (Mycobacterium tuberculosis (strain ATCC 25618 / H37Rv)), P9WHJ3. cell-free RecA intein splicing. inhibition, % (test concentration not listed). 0.75% of 290,000 active. AID 2221, 2009; in the data active means inhibition above about 30%;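 further: 0% = vehicle wells and 100% = reference inhibitor control wells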
Target sequence (P9WHJ3 whole entry, looked up): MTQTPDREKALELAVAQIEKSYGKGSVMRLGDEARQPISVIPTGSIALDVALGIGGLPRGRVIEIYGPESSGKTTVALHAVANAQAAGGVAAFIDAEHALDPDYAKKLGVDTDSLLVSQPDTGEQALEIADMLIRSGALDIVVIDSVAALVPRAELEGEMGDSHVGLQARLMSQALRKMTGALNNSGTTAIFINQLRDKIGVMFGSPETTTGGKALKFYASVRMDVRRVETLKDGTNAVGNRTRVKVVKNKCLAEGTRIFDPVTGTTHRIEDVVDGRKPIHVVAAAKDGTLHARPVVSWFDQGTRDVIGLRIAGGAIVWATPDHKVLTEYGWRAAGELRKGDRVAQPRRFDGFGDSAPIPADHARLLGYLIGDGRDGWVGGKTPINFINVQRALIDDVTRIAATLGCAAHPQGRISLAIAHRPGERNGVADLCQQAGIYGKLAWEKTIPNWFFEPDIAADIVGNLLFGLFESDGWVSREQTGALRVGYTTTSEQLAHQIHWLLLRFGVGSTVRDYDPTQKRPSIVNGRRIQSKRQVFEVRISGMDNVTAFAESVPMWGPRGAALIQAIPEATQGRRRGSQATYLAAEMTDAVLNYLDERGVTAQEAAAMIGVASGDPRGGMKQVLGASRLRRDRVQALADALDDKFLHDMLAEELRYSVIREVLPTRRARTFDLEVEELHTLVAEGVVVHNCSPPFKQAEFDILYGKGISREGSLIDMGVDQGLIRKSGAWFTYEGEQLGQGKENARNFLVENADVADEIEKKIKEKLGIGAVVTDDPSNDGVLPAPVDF
CCHF vOTU inh-2: CCHFV vOTU protease inhibitors, confirmation, biochemical, Pep-AMC substrate, fluorescence; Recombinant CCHFV vOTU; shares compounds with CCHF vOTU inh-1; AID 686976, 2013; inhibition, % at 11.5 µM; 17% of 1,900 active
* hit, by the source's call; · = not tested or not shown. Unless noted, no stated cut-off is given here; in the data, active means inhibition above about 30%; inactive means the rest.

SMILES | Mtb bLac sens | CCHF vOTU inh-1 | Mtb hypoxia inh | PfHsp40 yeast | RecA intein inh | CCHF vOTU inh-2
CC(=NO)C(=O)C(CN1CCCCC1)CN1CCCCC1 | · | · | -10.2 | · | · | ·
CC(C)c1c(C(=O)NN=Cc2cccc(OCc3ccc(F)cc3)c2)nnn1-c1nonc1N | · | · | -3.7 | · | · | ·
NC(=O)CN1C(=O)C(=c2sc3nc(=O)c(Cc4ccccc4)nn3c2=O)c2ccccc21 | · | · | 7.4 | · | · | ·
O=C(NCc1ccc(N2CCCC2=O)cc1)c1cc(COc2c(F)cccc2F)on1 | -3.0 | 37.8* | 7.4 | 1.0 | -0.1 | -17.9
O=C(NCc1ccc(Cl)c(Cl)c1)c1cc(C2CCCCN2C(=O)C2CCCCC2)on1 (stereo unspecified) | · | 30.8* | · | · | · | 4.8
COc1ccc(OCC(=O)OCC(=O)NC2CCCCC2C)cc1 (stereo unspecified) | 0.3 | 0.1 | -2.7 | -0.3 | · | ·
O=[N+]([O-])c1cc2ccccc2c(O)c1O | · | 82.6* | · | · | · | -19.9
Cc1ccccc1NC(=O)Cc1nc(COC(=O)c2cc([N+](=O)[O-])ccc2NCCO)cs1 | 4.0 | 30.2* | 2.3 | 15.1 | -0.6 | -2.9
CCCCCCCCN1C(=O)[C@H](CC(=O)N2CCN(C(=O)OCC)CC2)C[C@@]2(C(=O)OC)CC(C)(C)CC=C12 | · | 31.5* | · | · | · | 21.5
Clc1ccccc1N=Nc1ccccn1 | · | 83.5* | · | -0.2 | · | 9.6
N#CC1=C(S)N(c2ccccc2)C(c2ccc(-c3ccc(Cl)c(Cl)c3)o2)NC1=O (stereo unspecified) | 90.0 | 47.0* | · | 0.6 | 20.3 | 30.4*
O=C(COC(=O)c1ccc([N+](=O)[O-])s1)Nc1ccc(Cl)cn1 | 98.0 | 40.9* | -1.5 | -0.7 | · | 51.1*
COc1cc(NS(=O)(=O)c2ccc(Nc3nc(-c4ccccc4)cs3)cc2)nc(OC)n1 | 4.9 | 36.5* | -2.7 | -0.1 | 24.7 | 15.0
CC1(C(=O)Nc2ccc(F)cc2F)CCN1C(=O)CCC1CCCC1 (stereo unspecified) | · | 32.7* | · | · | · | -15.2
CCN(CC)S(=O)(=O)c1cccc(-c2n[nH]c(=S)n2N=Cc2ccc(C(=O)OC)cc2)c1 | · | · | 1.8 | · | · | ·
Cc1[nH]c2ccccc2c1C=NNC(=S)NCc1ccccc1 | · | · | -1.5 | · | · | ·
ON=Cc1ccc(-c2cc(Cl)ccc2Cl)o1 | · | · | 4.8 | · | · | ·
Cc1ccccc1Nc1c([N+](=O)[O-])cncc1[N+](=O)[O-] | 22.3 | 30.1* | 3.9 | 4.9 | 14.7 | -6.8
COc1cc(CNCc2ccccc2)c(Br)cc1OC1CCCC1 | 67.9 | 30.7* | 7.9 | -0.5 | 1.3 | -11.1
CC(C)(C)c1ccc(S(=O)(=O)Nc2ccc(C(O)(C(F)(F)F)C(F)(F)F)cc2)cc1 | · | 48.7* | · | · | · | 10.3
Cc1cc(N2C(=O)C(O)=C(C(=O)c3cc4ccccc4o3)C2c2cccc(Br)c2)no1 (stereo unspecified) | 14.2 | 31.6* | -5.6 | 2.7 | -1.7 | 18.2
CCOc1cc(C(=O)NCC(=O)NN=Cc2sccc2C)cc(OCC)c1OCC | · | · | 13.7 | · | · | ·
C=CCCOC1OC(C)C(O)CC1O (stereo unspecified) | · | · | 7.0 | · | · | ·
CC(NC(=O)c1nc[nH]c1C(=O)NCC(=O)OC(C)(C)C)C(=O)OCc1ccccc1 (stereo unspecified) | · | · | 4.1 | · | · | ·
Cc1[nH]c(=O)[nH]c(=O)c1C=NNC(=O)[C@H](CC(C)C)NC(=O)OC(C)(C)C | · | · | 1.8 | · | · | ·
SMILES | Mtb bLac sens | CCHF vOTU inh-1 | Mtb hypoxia inh | PfHsp40 yeast | RecA intein inh | CCHF vOTU inh-2
CCN(CC)c1ccc(/C=N/NC(=O)c2c(Cl)cnn2C)c(O)c1 | 7.7 | 36.1* | · | 546.1* | -44.7 | -11.0
CC(C)(C)c1ccc(C(=O)OCc2c(-c3ccccc3)ncc3ccccc23)cc1 | -10.0 | 30.5* | 2.3 | 0.0 | · | -12.8
CC(=O)Nc1ccc(C(=O)OCC(=O)c2cccc([N+](=O)[O-])c2)cc1 | 3.5 | -10.1 | · | -0.2 | -1.4 | ·
CCC(=O)NC(c1cccs1)c1cc([N+](=O)[O-])c2cccnc2c1OC (stereo unspecified) | · | 124.4* | · | · | · | -8.0
O=C1N=C(N2C=CC(=C3C=CNC=C3)C=C2)/C(=C/N=NC(=O)c2ccccc2)S1 | 3.3 | 40.9* | 24.6 | -1.0 | 0.0 | -4.3
O=[N+]([O-])c1cc([N+](=O)[O-])c2nonc2c1Nc1ccc(O)cc1 | -4.3 | 63.6* | 10.4 | -0.1 | -11.9 | -6.0
CCOC1OC(C(=O)O)=CC(c2coc3ccccc3c2=O)C1CCCO (stereo unspecified) | · | · | 7.5 | · | · | ·
Cc1ccc(C)c(-c2cc(C(=O)NNC(=S)NCC(C)C)c3ccccc3n2)c1 | 8.4 | 34.5* | 9.1 | 82.4* | -5.1 | -16.8
CCCn1nc(NS(=O)(=O)c2cccc3nonc23)c2cc3cccc(C)c3nc21 | -4.3 | 41.6* | 1.6 | 3.4 | 11.2 | 14.8
CCOc1ccc(C(CC(=O)O)NC(=O)C2c3ccccc3Oc3ccccc32)cc1 (stereo unspecified) | 4.0 | 0.5 | 2.0 | -0.6 | 1.2 | ·
O=C1NC(=Nc2ccccc2)S/C1=C\c1ccccc1 | 4.3 | 6.7 | 4.0 | 0.5 | 3.4 | ·
CCOc1ccc(NC2=CC(=O)C(=O)c3ccccc32)cc1 | · | 90.6* | · | 12.3 | · | 44.6*
CSC1=N/C(=C\c2cccnc2)C(=O)N1c1ccccc1 | -2.6 | -3.5 | 6.6 | -2.2 | -2.0 | ·
CC(C)Cc1ccc(-c2cc3nc(NCCCn4ccnc4)ccn3n2)cc1 | · | 29.9* | · | · | · | 2.3
Cc1ccc(C2CN=NC23CCc2ccccc2C3=O)cc1 (stereo unspecified) | -0.5 | 5.4 | 6.1 | 0.1 | 7.7 | ·
CN1N=C(C=Cc2ccccc2)CCC1=O | · | · | 12.5 | · | · | ·
O=C1Nc2ccccc2N=C(c2ccc3c(c2)OCO3)C1N(C(=O)c1ccc2ccccc2c1)C1CC1 (stereo unspecified) | · | 32.0* | · | · | · | -4.8
CCOc1ccc(OCC(=O)Nc2ccc(OC)cc2)cc1 | 98.8 | 6.9 | 2.8 | 0.0 | 1.3 | ·
Cc1nc(NC(=O)c2ccc(Cl)cc2)nc2cc3c(cc12)OCO3 | 0.6 | 17.5 | 7.9 | -1.5 | -1.8 | ·
O=Nc1c(O)n(Cc2ccc(Cl)cc2)c2ccccc12 | -5.1 | -1.4 | 10.8 | 12.3 | 11.2 | ·
O=C(O)CCC(=NNC(=O)CNC(=O)Cc1ccc(Cl)cc1)c1ccccc1 | · | · | -6.4 | · | · | ·
CN1CC2C3C(=O)N(C)C(=O)C3[C@](Cc3ccccc3)(C1=O)N2C(=O)c1ccc(F)cc1 (stereo partly specified) | · | · | -0.6 | · | · | ·
O=C(CSc1nnc(-c2c[nH]c3ccccc23)o1)N(Cc1ccccc1)c1ccc(F)cc1 | -5.5 | · | 6.0 | 5.9 | 1.0 | ·
CC(C(=O)Nc1nc2ccc(F)cc2s1)N1C(=O)C2CC=CCC2C1=O (stereo unspecified) | · | · | 1.7 | · | · | ·
Cn1c(C=NNC(=O)c2ccccc2Br)nc2ccccc21 | · | · | -4.3 | · | · | ·
Oc1cc(CNCc2ccccc2)c(O)cc1CNCc1ccccc1 | · | 43.4* | 0.1 | -0.9 | · | -1.5
O=[N+]([O-])c1cc(Cl)cc(/C=N/NC(=S)Nc2ccc(S(=O)(=O)N3CCOCC3)cc2)c1O | 39.8 | 39.2* | · | 449.3* | · | 3.4
O=C(CCNC(=O)c1ccc(Cl)cc1)NC1CCCCCC1 | -11.6 | 0.2 | 9.6 | 0.4 | · | ·
O=C(NCc1ccco1)c1ccccc1Nc1ccc(F)cc1 | -2.8 | 31.1* | -9.9 | 0.5 | 10.3 | -5.3
O=C(NN=Cc1ccco1)c1cc(-c2ccccc2)nc2ccccc12 | · | · | 0.8 | · | · | ·
